# Whole data set: some 81,000 sequences, median “one-hybrid fitness for binding NBS DNA” near -0.1, cut for the highest 2% near 0.36. The sample as a whole holds a higher share of the highest values than the screen did.
# B1: Caulobacter ParB omega fusion; a variant is named by its letters at X, in order, B8GW30 (parent)
# chain: MESVVVGEPGMSEGRRGLGRGLSALLGEVDAAPAQAPGEQLGGSREAPIEILQRNPDQPRRTFREEDLEDLSNSIREKGVLQPILVRPSPDTAGEYQIVAGERAWRAAQRAGLKTVPIMVRELDDLAVLEIGIIENVQRADLNVLEEALSYKVLMEKFERTQENIAQTIGKSXSHVANXMRLLXLPDEVQSYLVSGELTAXHARAIAAAADPVALAKQIIEGGLSVRETEALARKAPNLSAGKSKGGRPPRVKDTDTQALESDLSSVLGLDVSIDHRGSTGTLTITYATLEQLDDLCNRLTRGI
# Variants of: B1
# Assay: one-hybrid fitness for binding NBS DNA (the Noc-binding site; scaled: cognate 1, non-cognate 0); higher = stronger binding
# Conditions: with NBS DNA site
# Outline: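 Fitness is the rescaled log change in variant-to-wild-type read ratio, measured by Illumina sequencing of plasmids before and after bacterial one-hybrid selection. The scale puts cognate at 1 and non-cognate at 0. Selection of Caulobacter ParB libraries, four specificity codons randomised, took place in E. coli USO with a HIS3 reporter, site 19 bp from the promoter, over 48 hours at 37°C on M9-minus-histidine with 0.1 mM IPTG and 5 mM 3-AT.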
row,Variant,one-hybrid fitness for binding NBS DNA
1,AEVC,≤ 0.2
2,LDTD,≤ 0.2
3,DQQR,≤ 0.2
4,PSGT,≤ 0.2
5,DSIE,≤ 0.2
6,WSFT,≤ 0.2
7,GPRS,≤ 0.2
8,PFKM,≤ 0.2
9,QQPY,≤ 0.2
10,QTTF,≤ 0.2
11,QHTD,≤ 0.2
12,QHTR,0.527
13,QTTR,0.794
14,QTTQ,0.242
15,QHTH,≤ 0.2
16,QSTP,≤ 0.2
17,QSTD,≤ 0.2
18,QKTH,0.241
19,QKTR,0.646
20,QKTK,≤ 0.2
21,QSTR,0.531
22,HRSV,≤ 0.2
23,ENSS,≤ 0.2
24,DMPS,≤ 0.2

row,Variant,one-hybrid fitness for binding NBS DNA
1,GDPL,≤ 0.2
2,ACNS,≤ 0.2
3,TMDS,≤ 0.2
4,PAFY,≤ 0.2
5,QPEV,≤ 0.2
6,IHVS,≤ 0.2
7,GGTE,≤ 0.2
8,HVRY,≤ 0.2
9,QLTD,≤ 0.2
10,QCTR,0.637
11,QLTR,0.487
12,QRTR,1.01
13,DRTR,≤ 0.2
14,QNTR,0.223
15,NRTR,≤ 0.2
16,QLTN,≤ 0.2
17,QPTR,≤ 0.2
18,PNSR,≤ 0.2
19,QDFN,≤ 0.2
20,VVTR,≤ 0.2
21,ASAC,≤ 0.2
22,AKMS,≤ 0.2
23,VYSF,≤ 0.2
24,GLYG,≤ 0.2

row,Variant,one-hybrid fitness for binding NBS DNA
1,HCDP,≤ 0.2
2,RLSK,≤ 0.2
3,RLGH,≤ 0.2
4,RLDR,≤ 0.2
5,RLGR,0.443
6,RLSR,0.43
7,RLYR,0.385
8,RLNN,≤ 0.2
9,RLPR,≤ 0.2
10,RLGN,≤ 0.2
11,RLSC,≤ 0.2
12,RLWR,0.248
13,RLNR,0.526
14,PRNP,≤ 0.2
15,HRFS,≤ 0.2
16,YKLT,≤ 0.2
17,CNVC,≤ 0.2
18,CNLW,≤ 0.2
19,RLIR,0.21
20,RLCS,0.334
21,RLCN,≤ 0.2
22,RLHD,≤ 0.2
23,RLCR,0.412
24,RLLR,0.32

row,Variant,one-hybrid fitness for binding NBS DNA
1,RLRR,0.673
2,RLQQ,≤ 0.2
3,RLQR,0.43
4,RLQY,≤ 0.2
5,RLHM,≤ 0.2
6,RLHR,0.491
7,HQQG,≤ 0.2
8,GCLR,≤ 0.2
9,YYLT,≤ 0.2
10,TQHV,≤ 0.2
11,RMVQ,≤ 0.2
12,WTKW,≤ 0.2
13,SRPI,≤ 0.2
14,QTRF,0.446
15,QRRF,0.418
16,QTDF,≤ 0.2
17,QCRF,0.423
18,QTYF,≤ 0.2
19,QRYF,0.227
20,QSRF,0.265
21,QPRF,≤ 0.2
22,QRDF,≤ 0.2
23,NNNK,≤ 0.2
24,WGNT,≤ 0.2

row,Variant,one-hybrid fitness for binding NBS DNA
1,AIMG,≤ 0.2
2,NWSC,≤ 0.2
3,HMTV,≤ 0.2
4,SYSV,≤ 0.2
5,RCDA,≤ 0.2
6,RRDA,0.463
7,RCNA,0.298
8,RRNA,0.679
9,RSDA,≤ 0.2
10,RPNA,≤ 0.2
11,VHDS,≤ 0.2
12,RQYA,≤ 0.2
13,PMCY,≤ 0.2
14,RICH,≤ 0.2
15,RCCR,0.45
16,RHCH,≤ 0.2
17,RSCN,≤ 0.2
18,RFCR,≤ 0.2
19,RHCR,0.37
20,RPCR,≤ 0.2
21,RHCP,≤ 0.2
22,RICN,≤ 0.2
23,RSCH,≤ 0.2
24,RICR,0.369

row,Variant,one-hybrid fitness for binding NBS DNA
1,RSCR,0.38
2,TYVA,≤ 0.2
3,SMNL,≤ 0.2
4,VKSS,≤ 0.2
5,NEES,≤ 0.2
6,WCYR,≤ 0.2
7,AMGT,≤ 0.2
8,RKCD,≤ 0.2
9,RKCH,≤ 0.2
10,RKCR,0.552
11,SQRN,≤ 0.2
12,VTPF,≤ 0.2
13,LTHI,≤ 0.2
14,PWLV,≤ 0.2
15,QQNC,0.265
16,QQFG,≤ 0.2
17,QQRC,0.455
18,QQKG,0.437
19,QQVC,≤ 0.2
20,QQFC,≤ 0.2
21,QQVG,≤ 0.2
22,QQVY,≤ 0.2
23,QQKC,0.449
24,QQKY,0.63

row,Variant,one-hybrid fitness for binding NBS DNA
1,QQYC,≤ 0.2
2,QQDY,≤ 0.2
3,RRWI,0.2
4,GLIT,≤ 0.2
5,LTTA,≤ 0.2
6,AREP,≤ 0.2
7,GRTD,≤ 0.2
8,PMHT,≤ 0.2
9,PPTR,≤ 0.2
10,KSNL,≤ 0.2
11,THKH,≤ 0.2
12,WPSG,≤ 0.2
13,GFYT,≤ 0.2
14,QQYY,≤ 0.2
15,QQKS,0.714
16,QQFY,≤ 0.2
17,QQRY,0.597
18,QQFM,≤ 0.2
19,QQRM,0.459
20,QQKN,0.464
21,QQYM,≤ 0.2
22,NQKS,≤ 0.2
23,QQVS,0.33
24,TWEG,≤ 0.2

row,Variant,one-hybrid fitness for binding NBS DNA
1,PTGW,≤ 0.2
2,RYQK,≤ 0.2
3,KVTF,≤ 0.2
4,WKWG,≤ 0.2
5,DWIC,≤ 0.2
6,LTTQ,≤ 0.2
7,SPPV,≤ 0.2
8,QQKM,0.476
9,QQRG,0.407
10,QQPK,≤ 0.2
11,QQDM,≤ 0.2
12,QQYG,≤ 0.2
13,QQDG,≤ 0.2
14,QQYK,≤ 0.2
15,QQDK,≤ 0.2
16,QQVM,≤ 0.2
17,QQRK,0.499
18,QQKK,0.506
19,QQAK,≤ 0.2
20,ASHP,≤ 0.2
21,HWMG,≤ 0.2
22,ITPE,≤ 0.2
23,GQNS,≤ 0.2
24,TPEF,≤ 0.2

row,Variant,one-hybrid fitness for binding NBS DNA
1,IIVG,≤ 0.2
2,NNMC,≤ 0.2
3,QQKH,0.657
4,QQKD,0.345
5,QQKP,0.336
6,SQHR,≤ 0.2
7,QCRI,0.407
8,QRGI,0.37
9,IDNI,0.591
10,QCGI,≤ 0.2
11,QSGI,≤ 0.2
12,IDCI,≤ 0.2
13,IDPI,≤ 0.2
14,QREI,≤ 0.2
15,QSRI,0.338
16,QRYI,0.254
17,QRRI,0.43
18,QPRI,≤ 0.2
19,PDRM,≤ 0.2
20,MWKT,≤ 0.2
21,DTEY,≤ 0.2
22,DDNC,≤ 0.2
23,PMEV,≤ 0.2
24,FFGC,≤ 0.2

row,Variant,one-hybrid fitness for binding NBS DNA
1,MTER,≤ 0.2
2,QRDI,≤ 0.2
3,QTYI,≤ 0.2
4,QRNI,0.403
5,QTDI,≤ 0.2
6,QCNI,≤ 0.2
7,QTRI,0.478
8,HLFS,≤ 0.2
9,RRGM,0.237
10,RRGS,0.55
11,RRGH,0.44
12,RRGN,0.324
13,RRGD,≤ 0.2
14,RRGP,≤ 0.2
15,PPPL,≤ 0.2
16,GQQS,≤ 0.2
17,RDPN,≤ 0.2
18,DGTL,≤ 0.2
19,SCPT,≤ 0.2
20,RTVR,0.416
21,RTKG,0.223
22,RTKR,0.866
23,RTKM,0.303
24,WTEY,≤ 0.2

row,Variant,one-hybrid fitness for binding NBS DNA
1,YTWG,≤ 0.2
2,PYNR,≤ 0.2
3,QSQS,0.36
4,QMQS,0.394
5,QMQP,≤ 0.2
6,QPQS,≤ 0.2
7,QHQN,≤ 0.2
8,QCQS,0.448
9,QMQH,≤ 0.2
10,QHIS,0.258
11,QHQS,0.394
12,CTNW,≤ 0.2
13,LAHD,≤ 0.2
14,LHIV,≤ 0.2
15,RCMT,0.492
16,RKMT,0.587
17,RTMK,≤ 0.2
18,RFMT,≤ 0.2
19,RRMY,0.338
20,RKMM,≤ 0.2
21,RTMG,≤ 0.2
22,RSMT,0.305
23,RRMM,0.221
24,RTMT,0.491

row,Variant,one-hybrid fitness for binding NBS DNA
1,RPMT,≤ 0.2
2,RRMT,0.776
3,PHSL,≤ 0.2
4,GMRS,≤ 0.2
5,SYNI,≤ 0.2
6,EIAA,≤ 0.2
7,WPVG,≤ 0.2
8,AYDR,≤ 0.2
9,PHAW,≤ 0.2
10,RMQT,0.371
11,RMLT,0.347
12,RMGT,0.432
13,RMST,0.483
14,RMQP,≤ 0.2
15,RMGF,≤ 0.2
16,RMRT,0.633
17,RMGK,≤ 0.2
18,RMQD,≤ 0.2
19,RMSK,≤ 0.2
20,RMIT,0.253
21,RMSG,≤ 0.2
22,NYTS,≤ 0.2
23,GQGC,≤ 0.2
24,AMCS,≤ 0.2

row,Variant,one-hybrid fitness for binding NBS DNA
1,NVHT,≤ 0.2
2,RMYT,0.417
3,RMWT,0.348
4,RMPT,≤ 0.2
5,PILE,≤ 0.2
6,WLPE,≤ 0.2
7,CTVI,≤ 0.2
8,RAMV,≤ 0.2
9,RKCN,≤ 0.2
10,RSCS,0.343
11,RKCP,≤ 0.2
12,RTCP,≤ 0.2
13,RMCD,≤ 0.2
14,RTCH,0.234
15,RMCS,0.383
16,RKCS,0.525
17,RMCP,≤ 0.2
18,RPCS,≤ 0.2
19,RCCS,0.46
20,RTCS,0.467

# Reference: a collection of fitness landscapes (doi:10.1016/j.celrep.2020.107928)
